The full list was thinned out, with hits kept by preference.
Pf Dd2 growth: qHTS Primary assay for Inhibitors of Plasmodium falciparum Dd2 growth in vitro; P. falciparum Dd2 growth, SYBR Green, 72 h; Potency, µM (doses to about 28.9 µM), inactives show top-dose activity, negative = inhibition, hits mostly inhibitors; 120,000 compounds, 4.3% hits; active means well fitted inhibition curve with a large enough effect;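 further: plate controls were DMSO vehicle for no effect and reference drug for full effect; nearly all actives have a fitted effect of over 65% in size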
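Infected erythrocytes (Dd2, 0.3% parasitemia, 2.5% hematocrit final) are added to compound in RPMI-1640/Albumax II medium, grown 72 h at 37C in low oxygen, then lysed with saponin/Triton-X containing SYBR Green and read by fluorescence.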
Starred values were filed as active, the others as inactive; [ ] = remark or other dose. Potency means the concentration at half of the fitted maximal effect.

`Cc1ccc(C2Cn3nnc(C(=O)N4CCC(C(=O)Nc5ccc(C)c(F)c5)CC4)c3CO2)cc1` (stereo not given) gave Pf Dd2 growth inactive.
For CCc1ocnc1C(=O)N1CCC(C(=O)O)(n2cc(C)cn2)CC1 the results were Pf Dd2 growth -19%.
Screening O=C(c1cccnc1)N1CC(COc2ccccc2)C2(C1)CN(c1ccccc1)C2 (stereo not given) returned Pf Dd2 growth -26%[44.1 µM].
For O=c1[nH]nc2n1CCN(Cc1ccncc1)CC2 the results were Pf Dd2 growth 3%.
Screening CCCNC(=O)N1CCC(c2noc(COc3ccc(F)cc3)n2)C1 (stereo not given) returned Pf Dd2 growth -29%.
For Cc1ccc(S(=O)(=O)c2nc(S(=O)(=O)c3ccc(C)cc3)c(NCCCOC(C)C)s2)cc1 the results were Pf Dd2 growth 2.2µM*.
COCCNC(=O)[C@H]1C[C@H](Oc2ccccc2)CN1C(=O)Nc1ccccc1 was read as Pf Dd2 growth -4%.
Screening COCCNc1nc2c(S(=O)(=O)c3ccc(C)cc3)nnn2c2ccccc12 returned Pf Dd2 growth -6%.
CC(=O)Nc1ccc(NC(=O)c2cc3sc(C)c(CN4CCCCC4)c3[nH]2)cc1 was read as Pf Dd2 growth 2.2µM*.
CN1C(=O)C(c2ccccc2)CC12CCN(CCC(=O)O)CC2 (stereo not given) was read as Pf Dd2 growth 10µM*.
`O=C(Cn1c(=O)n(-c2cccc(Cl)c2)c(=O)c2sc3ccccc3c21)NC1CCCCC1` gave Pf Dd2 growth 27%.
Screening Cc1ccc(CN2CCCN(S(C)(=O)=O)C(c3ccccc3)CC(=O)NCC2)s1 (stereo not given) returned Pf Dd2 growth inactive.
c1ccc2oc([C@H]3CCN(C4CCOCC4)C3)nc2c1 was read as Pf Dd2 growth inactive.
COCCN1CC(CO)C2(CCN(C(=O)Cc3ccccc3OC)CC2)C1 (stereo not given) was read as Pf Dd2 growth -11%.
Cc1ccc(C(=O)CSc2nc3cc(C(=O)NC4CCCC4)ccc3c(=O)n2CC2CCCO2)c(C)c1 (stereo not given) was read as Pf Dd2 growth -3%.
For COc1ccc(-n2cc(-c3ccccc3)c3c(SC(C)C(C)=O)ncnc32)cc1 (stereo not given) the results were Pf Dd2 growth 8%.
`CCOc1ccc(CCNC(=O)c2ccc(-n3c(C)cc4c3CCC(C)C4)cc2)cc1OCC` (stereo not given) gave Pf Dd2 growth 8.9µM*.
CN(Cc1cccc(-n2cccn2)c1)Cc1nc(-c2cccs2)no1 was read as Pf Dd2 growth -14%.
`O=C(NCc1cccc(F)c1)C1CCN(C(=O)c2ncn3c2COC(c2ccccc2)C3)CC1` (stereo not given) gave Pf Dd2 growth -3%.
For CC1CCCCN1Cc1nc2c(c(=O)n(C)c(=O)n2C)n1Cc1ccc(Br)cc1 (stereo not given) the results were Pf Dd2 growth 16%.
Screening COc1ccc(C(=O)N2CCC(c3nc4ccccc4s3)CC2)cc1Cl returned Pf Dd2 growth 94%.
`CCc1nc(-c2c3n(c(=O)n(CC(=O)Nc4ccccc4OC)c2=O)CCCCC3)no1` gave Pf Dd2 growth 3%.
`O=C(N[C@H](c1ccccn1)C1CC(O)C1)c1cc(=O)n(-c2ccccc2)[nH]1` (stereo not given in full) gave Pf Dd2 growth 1.4µM*.
`N#Cc1cccc(NC(=O)c2ccc3c(c2)N(Cc2cccc(Cl)c2)C(=O)c2ccccc2S3(=O)=O)c1` gave Pf Dd2 growth 2.2µM*.
For O=C1CCCCCN1C1CCN(Cc2ccsc2)CC1 the results were Pf Dd2 growth 7.1µM*.
For O=C(NCc1cccs1)c1ccc2c(c1)sc1nc(-c3ccc(F)cc3)cn12 the results were Pf Dd2 growth -12%.
Screening COc1ccc(-c2nc3ccccc3o2)cc1NC(=O)COc1cc(C)cc(C)c1 returned Pf Dd2 growth inactive.
For COc1cccc(CNC(=O)[C@@H]2C[C@@H](O)CN2C2CCN(C(=O)CC3CCCC3)CC2)c1 the results were Pf Dd2 growth inactive.
`COCCN1CCCC2(CCN(C(=O)CCc3ccc(C)cc3)C2)C1=O` (stereo not given) gave Pf Dd2 growth -4%.
Cc1ccc(Cl)c(C(=O)N2CCC3(CC2)[C@H](O)C[C@@H]3OCCO)c1 was read as Pf Dd2 growth -4%.
For O=C(NCC1Cn2cccc2CN1Cc1ccccc1)c1cncc(Br)c1 (stereo not given) the results were Pf Dd2 growth 10µM*.
C[C@@H](NC(=O)c1cccnc1)c1onc(-c2cccnc2)c1C(=O)O was read as Pf Dd2 growth 20%[44.1 µM].
`O=C(COc1ccc(F)cc1)N1CCC2(CC1)NC(=O)N(c1ccccc1Cl)N2` gave Pf Dd2 growth -18%.
Screening Cn1cc(S(=O)(=O)c2cccc(Cl)c2)c(=O)c2cc(F)c(N3CCCCCC3)cc21 returned Pf Dd2 growth inactive.
For COc1ccc(CC(=O)NCC(c2cccs2)S(=O)(=O)c2ccc(F)c(C)c2)cc1 (stereo not given) the results were Pf Dd2 growth inactive.
`CCNC(=O)N1CCC(c2noc(-c3cnccn3)n2)C1` (stereo not given) gave Pf Dd2 growth inactive[5.79 µM].
Screening N[S+](=O)([O-])c1ccc2c(c1)OCCN(CCc1ccccc1)C2 returned Pf Dd2 growth -4%[44.1 µM].
CC(=O)N1CCN(Cc2ccc(F)c(C(F)(F)F)c2)CC(O)C1 (stereo not given) was read as Pf Dd2 growth -18%.
`CC(C)NC(=O)NCc1nnc2n1C(C(=O)NCCc1ccc(Cl)cc1)CC2` (stereo not given) gave Pf Dd2 growth 18%.
COc1ccc(-c2cn3cc(C(=O)NCC(N)=O)nc3c(=O)n2CC2CC2)c(F)c1 was read as Pf Dd2 growth -28%.
Screening Cc1oc2c(c1C(=O)N1CCOCC1)CN(CCC(C)C)CC2 returned Pf Dd2 growth -20%.
CN1C(=O)C(CC(=O)NCC2CCN(Cc3cccc(F)c3)CC2)=C2CCCCC21 (stereo not given) was read as Pf Dd2 growth inactive.
`COC(=O)c1cccc(-c2nc(C3CC(=O)N(c4ccc(F)c(Cl)c4)C3)no2)c1` (stereo not given) gave Pf Dd2 growth 69%.
COc1ccc(CNc2cc3c(cn2)CN(Cc2ccccc2)CCN3)cc1OC was read as Pf Dd2 growth -15%[44.1 µM].
For CCOC(=O)c1ccc(OCC2c3cc(OC)c(OC)cc3CCN2C(=O)c2ccc(S(=O)(=O)N3CCCC3)cc2)cc1 (stereo not given) the results were Pf Dd2 growth 11µM*.
Screening COc1cc(NC(=O)Cn2c(C)cc3nc4n(c(=O)c32)CCC4)cc(OC)c1OC returned Pf Dd2 growth 297%.
COCCOC1CN(C2CCN(C(=O)NC(C)C)CC2)C12CCCCC2 (stereo not given) was read as Pf Dd2 growth inactive.
For COc1ccc(CN2CC(CNc3ccccc3)C3(C2)CN(c2ccccc2)C3)cc1O (stereo not given) the results were Pf Dd2 growth 3.5µM*.
For CN1C[C@H](O)C[C@H]1c1nnc2n1CCN(C(=O)CCc1c[nH]c3ccccc13)CC2 the results were Pf Dd2 growth -2%.
Screening CNc1cc(C2CC(NC(=O)c3ccc4c(c3)OCC(=O)N4)C2)ncn1 (stereo not given) returned Pf Dd2 growth -16%.
